# In the supplement of paper PMC6555819:
# Test system: VDR:RXRa (NR concentration 270 nM, RXRa partner concentration 90 nM)
# Assay: PBM binding z-score (relative to random genomic background probes); higher = stronger binding; sequences stand for … in GC…GCGATTGACAGCGTAGAATGAAGG
# Experimental: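 Protein-binding microarray (Agilent 4x180K custom design, double-stranded 60-nt probes: 5' GC cap, 34-nt variable region, 24-nt constant primer region; full probe sequence given). Purified or IVT nuclear receptor:RXRα heterodimers (3:1 NR:RXRα, mostly 270:90 nM) or homodimers were incubated for 1 h in PBS with 2% milk and no ligand, then detected with Alexa488 antibodies. Fluorescence from o1-orientation probes (~5 replicates averaged) was converted to z-scores against 500 random hg19 background probes. Variable regions are seed direct-repeat (DR0–DR5) sites, all their single-nucleotide variants and half-site ablations.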
row,Sequence,PBM binding z-score
1,TATGCTAGGTCAGTTGGTCAGCTAACGAGCTGCC,0.137
2,TCAGAGAGGTGAAGGTAACTCAGGTACGCAGTCG,0.999
3,CGTCAACGTTCAAGGTAACGTAACAGAAAGCAGC,-0.14
4,CCGACTGGGGCATAAGGTTACCAAAAGCCAGCCC,0.198
5,TCTTGTAGATCAAGCAGATTAAGAAAGCCTGAGT,0.437
6,CCAAGTAGGTTATGGGGCATTCAGGCAACGGTGA,-0.0794
7,CGAACTAGGTCAAGGAGAGTGAATCTCCGCACGC,1.33
8,TCATATAGGTAAACAGGCGAAAGTCCGTAAGTTA,1.13
9,ACTATTAGTTGAGACGAGGGCAACTGATAGGTTG,0.583
10,CTACCAAGTTGAACAAGGTCGTTGATTACTATTC,5.18
11,GCTACTTGGTCAGTAAAAGGTCACACACCGGTCG,4.16
12,TCACATAGGTAATACAGGTGAAAGTCGGCATCTA,1.09
13,CTCGAAAGGTCGGTTGTGGTGAGTATACGGATAA,1.05
14,CCGACTGGGGCAAGGTTACCATCACGCACAGCCA,-0.00962
15,ACAGGCAGGTGAGTGAAGGTAACTCAGCTGGACG,-0.417
16,AGAATGAGGTTAAGATCAGGAAAACAGAATACAT,1.24
17,AGTCAAAGTTCACTAGGTAAAGTAAGATTCAGCT,3.34
18,TCAGACAGGTGAAGGTAACTCGGGTACGCAGTCG,1.45
19,TCTGCTAGGTCAACGATGGTCACCTAATCTGCTA,2.19
20,AATACAGGGTCATCGTAGGCCAGATTACGCACAG,5.22

row,Sequence,PBM binding z-score
1,CCTTACGGGTCACTCCAGGTTATGGCATCGGAGT,4.08
2,AGAATGAGGATACCAAAGATCAGGGAAACGCTTG,-0.361
3,TAGCCTAGGTCATGGGCTAGTATACCACGCGAAC,1.72
4,ATCGAAAGGTCGTGAGGTCAGTATACAGAAAGGC,5.51
5,GATACAGAGTCAAGGCCAGAGTACGCGTATTGAT,-0.36
6,GCGACCGGGGCATCAGCAGGTTACCATAACTTAA,0.435
7,CCTGCTACGTCAATGGTCAGCTAAAGCAGCTCGC,-0.379
8,CGTCCAAGGTCAAGATCAGTGAAAGAGACTCGAA,3.61
9,TCGAATAGGTTAGGGGCATTCAGAATGGCGTCGA,0.8
10,TAGCCTAGGTCATTCAGAGGCCAGTATAGAAAGC,2.84
11,CCTCGGAGGACAGAAGGTCAGAGGTGTCCGCTTT,1.24
12,CTTACTGGGCCAAAAAGGTCATTGATGCCGATAA,4.92
13,TTACCAAGGTGAGCTGAGGTCGGTGATCCAACTC,1.26
14,GATACAGGGTCAGCTAGAGGCCAGAGTATGGAAA,3.33
15,CCAGACAGGTGAGAAGGTAACTCTGCCTCGATTA,-0.12
16,CGTCAAAGTTCAACTAAGGTAACATAAAGCACGC,4.72
17,TCATATAGGTAAAACAGGTGAAAGTCGGCATCTA,1.17
18,TTACCAAGGTGAAGGGCGTTGATCCCTCTGTAGA,0.253
19,CGTCCAAGGTCAATGCTAGGTCCGTGAAAGCATT,3.86
20,TCTATTAGTTGATTAGGGCAACCGTAACAGCGGA,0.769
